Five molecules from PubChem BioAssay can be followed below.

In assay [1] the test system is Plasmodium falciparum Sir2 (PF13_0152, Sir2A). Nature of the assay: Plasmodium falciparum Sir2A binding compounds – biochemical, small-molecule microarray, 635 nm fluorescence, primary screen (AID 1098).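 Note: score merges spot fluorescence intensity with its signal-to-noise ratio.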 The following applies: fluorescence 635 nm, higher = more signal.
The nature of assay [2]: probe aDKK1 binding to arrayed compounds – biochemical, biotinylated probe, 635/667 nm fluorescence, primary screen (AID 1099).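 Note: score merges 667nm spot fluorescence with signal to noise across triplicate slides.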 The following applies: small-molecule microarray, higher = more signal.
Assay [3] in a line: probe aCHRDL2 binding to arrayed compounds – biochemical, biotinylated probe, 635/667 nm fluorescence, primary screen (AID 1100). The following applies: small-molecule microarray, higher = more signal.
Assay [4] is described as follows: change in splice reporter luminescence, either direction, cell-based, HEK293, spliceosome inhibition project, primary screen (AID 1101).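 Note: HEK293 cells carrying a splicing-competent luciferase reporter gene; test concentration not given here.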 The following applies: HEK293 splicing luciferase reporter, 24 h, higher = more signal, called active from +8 up or from −8 down. A general note: A reporter such as luciferase makes a cellular process visible.
Assay [5] has as its target Fibroblast growth factor 10 (Homo sapiens) (UniProt O15520). The assay is described as follows: compounds binding fibroblast growth factor 10 – biochemical, small-molecule microarray, 635 nm fluorescence, primary screen (AID 1102). The following applies: FGF10 binding, fluorescence 635 nm, higher = more signal.
Assay [6] relates to glycogen synthase kinase-3 (GSK3A per assay name; protocol says GSK3B). The assay is described as follows: compounds binding glycogen synthase kinase-3 – biochemical, small-molecule microarray, 635 nm fluorescence, GSK3A, primary screen (AID 1103). Note: the record names both GSK3A and GSK3B. The following applies: fluorescence 635 nm, higher = more signal.
Assay [7] addresses Epidermal growth factor receptor (Homo sapiens) (UniProt P00533). Nature of the assay: compounds binding epidermal growth factor receptor – biochemical, small-molecule microarray, 635 nm fluorescence, primary screen (AID 1104).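 Note: score merges 667 nm emission intensity with spot signal to noise over triplicate slides.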 The following applies: EGFR binding, higher = more signal.
In assay [8] the target is Follistatin-related protein 3 (Homo sapiens) (UniProt O95633). The assay is described as follows: compounds binding follistatin-related protein 3 – biochemical, small-molecule microarray, 635 nm fluorescence, primary screen (AID 1105).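 Note: score merges emission near 667 nm and signal to noise per printed spot across three slides.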 The following applies: FSTL3 binding, higher = more signal.
Chain of Follistatin-related protein 3 (Homo sapiens) (O95633 whole entry, looked up): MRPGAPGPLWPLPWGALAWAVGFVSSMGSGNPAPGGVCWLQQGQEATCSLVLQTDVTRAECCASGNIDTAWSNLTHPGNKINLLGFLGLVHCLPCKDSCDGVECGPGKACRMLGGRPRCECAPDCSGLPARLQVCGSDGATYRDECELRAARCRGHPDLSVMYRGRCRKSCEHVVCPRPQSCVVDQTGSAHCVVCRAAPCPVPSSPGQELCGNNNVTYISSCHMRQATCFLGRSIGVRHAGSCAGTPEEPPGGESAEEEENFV
Assay [9] deals with Dickkopf-related protein 1 (Homo sapiens) (UniProt O94907). Nature of the assay: small molecules binding DKK1 protein – biochemical, small-molecule microarray, 635 nm fluorescence scan, primary screen (AID 1106).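 Note: score merges emission near 667 nm with signal to noise over three replicate slides.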 The following applies: higher = more signal.
Chain of Dickkopf-related protein 1 (Homo sapiens) (O94907 whole entry, looked up): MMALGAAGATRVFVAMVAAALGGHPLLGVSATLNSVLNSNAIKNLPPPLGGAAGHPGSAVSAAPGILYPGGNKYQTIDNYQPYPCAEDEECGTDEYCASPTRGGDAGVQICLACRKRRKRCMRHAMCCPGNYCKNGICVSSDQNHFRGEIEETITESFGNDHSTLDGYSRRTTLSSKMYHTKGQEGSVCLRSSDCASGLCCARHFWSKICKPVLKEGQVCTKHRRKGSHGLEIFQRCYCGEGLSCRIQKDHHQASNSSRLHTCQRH
Assay [10] relates to Inhibin beta A chain (activin A). Nature of the assay: small molecules binding activin A – biochemical, small-molecule microarray, 635 nm fluorescence scan, primary screen (AID 1107).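 Note: mouse activin A protein probed at 4.33 µg/mL on printed slides; score merges bound-protein fluorescence near 667 nm with spot signal-to-noise.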 The following applies: INHBA, higher = more signal.
Assay [11] deals with Human papillomavirus type 1a protein E7 (residues 44-93). The assay is described as follows: small molecules binding HPV E7 44-93 – biochemical, small-molecule microarray, residues 44-93, 635 nm fluorescence, primary screen (AID 1108).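 Note: E7 fragment applied at 1 µg/mL in TBST for 1 h at 4 C; score combines spot fluorescence with its signal to noise ratio.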 The following applies: fluorescence 635 nm, higher = more signal.
A short description of assay [12]: hepatitis C replication reporter changes, two-sided – Huh7 cells, luciferase reporter, HCV replication inhibitor project, primary screen (AID 1109).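 Note: huh7 hepatoma cells harbouring a luciferase neomycin HCV replicon reporter; luciferase luminescence as measure of HCV replicon replication; test concentration not given here.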 The following applies: Huh7 HCV replicon luciferase reporter, 48 h; higher = more signal.
In assay [13] the target is Left-right determination factor 2 (Homo sapiens) (UniProt O00292). Nature of the assay: small molecules binding LEFTY2 protein – biochemical, small-molecule microarray, 635 nm fluorescence scan, primary screen (AID 1110). The following applies: higher = more signal.
Chain of Left-right determination factor 2 (Homo sapiens) (O00292 whole entry, looked up): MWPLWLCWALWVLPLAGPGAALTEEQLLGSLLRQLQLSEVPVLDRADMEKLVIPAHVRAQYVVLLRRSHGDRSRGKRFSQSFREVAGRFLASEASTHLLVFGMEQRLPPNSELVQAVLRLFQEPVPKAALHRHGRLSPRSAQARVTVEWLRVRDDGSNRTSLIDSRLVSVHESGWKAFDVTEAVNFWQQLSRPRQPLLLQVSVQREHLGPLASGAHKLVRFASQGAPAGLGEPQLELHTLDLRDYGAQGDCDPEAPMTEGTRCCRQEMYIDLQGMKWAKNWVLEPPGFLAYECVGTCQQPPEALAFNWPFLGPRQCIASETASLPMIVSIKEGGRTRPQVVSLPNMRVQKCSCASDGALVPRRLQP
The target of assay [14] is Calmodulin-1 (Homo sapiens) (UniProt P0DP23). The assay is described as follows: small molecules binding calmodulin-1 with EGTA – biochemical, small-molecule microarray, Cy5-labelled CALM1, profiling panel (AID 1111).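 Note: labelled calmodulin applied in Tris saline Tween buffer holding calcium plus EGTA and DTT.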 The following applies: Cy5-CALM1 binding fluorescence, higher = more signal.
The target is the same in assay [15]. Nature of the assay: small molecules binding Ca-loaded calmodulin-1 – biochemical, small-molecule microarray, Cy5-labelled CALM1, plus calcium, artefact control for SMM control-protein annotation, profiling panel (AID 1112).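 Note: score merges spot fluorescence with signal to noise from triplicate slides.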 The following applies: Cy5-CALM1 binding fluorescence, higher = more signal.
A short description of assay [16]: probe aWnt5a binding to arrayed compounds – biochemical, biotinylated probe, 635/667 nm fluorescence, primary screen (AID 1113).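 Note: score merges 667 nm fluorescence intensity with signal-to-noise per printed feature.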 The following applies: small-molecule microarray, higher = more signal.
Assay [17] is described as follows: probe aShh binding to arrayed compounds – biochemical, biotinylated probe, 635/667 nm fluorescence, primary screen (AID 1114).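 Note: probe is biotin-labelled aShh protein from a stem cell growth factor screen; measures binding of labelled protein to compounds printed on the slide; score merges feature fluorescence at 667 nm with signal-to-noise.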 The following applies: small-molecule microarray, higher = more signal.
The nature of assay [18]: probe aNog binding to arrayed compounds – biochemical, biotinylated probe, 635/667 nm fluorescence, primary screen (AID 1115).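 Note: probe is biotinylated aNog protein used at 0.15 µg/mL for 1 h at 4 C; z-score combines 667 nm fluorescence of each spot with its signal to noise.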 The following applies: small-molecule microarray, higher = more signal.
The target of assay [19] is Torsin-1A-interacting protein 1 (Homo sapiens) (UniProt Q5JTV8). The assay is described as follows: compound microarray binding of lysate hLAP1 – cell lysate, small-molecule microarray, COS7 lysate, 635/667 nm fluorescence, primary screen (AID 1116). The following applies: 635 nm fluorescence, higher = more signal.
Chain of Torsin-1A-interacting protein 1 (Homo sapiens) (Q5JTV8 whole entry, looked up): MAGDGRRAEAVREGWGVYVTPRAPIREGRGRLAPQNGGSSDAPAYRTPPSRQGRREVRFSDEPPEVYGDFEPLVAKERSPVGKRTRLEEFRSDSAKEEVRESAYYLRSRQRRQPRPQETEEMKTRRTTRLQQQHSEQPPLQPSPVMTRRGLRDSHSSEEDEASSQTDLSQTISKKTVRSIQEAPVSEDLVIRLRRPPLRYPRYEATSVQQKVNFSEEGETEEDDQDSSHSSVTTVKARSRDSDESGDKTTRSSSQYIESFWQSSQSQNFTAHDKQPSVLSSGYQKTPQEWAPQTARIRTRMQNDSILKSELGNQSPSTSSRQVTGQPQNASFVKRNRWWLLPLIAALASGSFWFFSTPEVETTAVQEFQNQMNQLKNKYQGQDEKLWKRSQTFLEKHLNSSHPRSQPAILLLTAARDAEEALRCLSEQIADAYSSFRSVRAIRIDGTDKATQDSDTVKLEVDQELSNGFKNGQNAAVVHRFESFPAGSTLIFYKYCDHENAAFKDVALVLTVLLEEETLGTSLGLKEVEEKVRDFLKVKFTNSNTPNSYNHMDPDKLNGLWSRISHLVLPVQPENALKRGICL
Assay [20] has as its target Alpha-bungarotoxin (Bungarus multicinctus) (UniProt P60615). Nature of the assay: compounds binding labelled alpha-BTX control protein – biochemical, small-molecule microarray, Alexa647 label, 635/667 nm fluorescence, artefact control for SMM control protein annotation, profiling panel (AID 1117). The following applies: alpha-BTX-A647 binding fluorescence, higher = more signal.

Activity calls are given as the source filed them.

Chain of Epidermal growth factor receptor (Homo sapiens) (P00533 whole entry, looked up): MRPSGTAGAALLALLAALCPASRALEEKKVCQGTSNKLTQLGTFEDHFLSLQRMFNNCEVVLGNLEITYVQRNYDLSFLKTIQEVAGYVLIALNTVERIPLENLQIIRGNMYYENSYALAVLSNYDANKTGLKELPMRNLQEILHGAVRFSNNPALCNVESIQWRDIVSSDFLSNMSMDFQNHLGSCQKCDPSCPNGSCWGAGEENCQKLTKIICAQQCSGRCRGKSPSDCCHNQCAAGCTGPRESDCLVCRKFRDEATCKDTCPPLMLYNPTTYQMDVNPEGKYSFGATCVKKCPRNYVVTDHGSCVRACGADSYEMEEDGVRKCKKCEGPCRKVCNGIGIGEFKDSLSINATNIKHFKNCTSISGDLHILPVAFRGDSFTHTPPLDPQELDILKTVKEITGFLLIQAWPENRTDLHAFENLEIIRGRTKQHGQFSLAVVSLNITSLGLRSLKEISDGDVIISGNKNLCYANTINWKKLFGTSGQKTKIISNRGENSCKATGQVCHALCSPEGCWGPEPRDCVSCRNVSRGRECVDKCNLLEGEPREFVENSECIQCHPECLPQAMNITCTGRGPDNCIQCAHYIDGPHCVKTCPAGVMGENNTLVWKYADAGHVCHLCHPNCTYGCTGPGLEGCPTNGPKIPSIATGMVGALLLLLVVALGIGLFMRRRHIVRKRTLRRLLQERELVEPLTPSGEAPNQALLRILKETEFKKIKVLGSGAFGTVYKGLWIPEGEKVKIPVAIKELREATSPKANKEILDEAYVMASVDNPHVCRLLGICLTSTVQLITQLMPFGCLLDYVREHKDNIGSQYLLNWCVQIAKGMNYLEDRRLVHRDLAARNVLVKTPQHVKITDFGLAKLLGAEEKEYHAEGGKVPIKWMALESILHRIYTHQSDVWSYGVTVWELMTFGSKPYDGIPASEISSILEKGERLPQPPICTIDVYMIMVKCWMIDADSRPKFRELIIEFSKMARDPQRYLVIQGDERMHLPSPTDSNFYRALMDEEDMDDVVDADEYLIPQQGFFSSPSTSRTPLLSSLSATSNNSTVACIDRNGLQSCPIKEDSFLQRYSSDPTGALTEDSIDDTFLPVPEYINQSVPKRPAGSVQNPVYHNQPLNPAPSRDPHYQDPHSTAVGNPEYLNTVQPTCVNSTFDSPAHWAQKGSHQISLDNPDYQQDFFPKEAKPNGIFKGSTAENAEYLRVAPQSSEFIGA
Chain of Alpha-bungarotoxin (Bungarus multicinctus) (P60615 whole entry, looked up): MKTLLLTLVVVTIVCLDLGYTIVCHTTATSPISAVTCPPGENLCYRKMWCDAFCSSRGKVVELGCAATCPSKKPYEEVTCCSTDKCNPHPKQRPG
Chain of Fibroblast growth factor 10 (Homo sapiens) (O15520 whole entry, looked up): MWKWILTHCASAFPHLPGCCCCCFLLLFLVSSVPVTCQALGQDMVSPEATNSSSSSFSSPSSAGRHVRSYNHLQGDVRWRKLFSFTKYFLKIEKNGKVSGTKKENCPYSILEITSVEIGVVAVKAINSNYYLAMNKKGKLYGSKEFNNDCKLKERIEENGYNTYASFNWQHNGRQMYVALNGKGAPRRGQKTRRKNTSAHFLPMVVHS

Regarding `COCCCNC(=O)[C@@]1(Cc2ccccc2I)c2ccccc2C(=O)N(C2CCCCC2)[C@H]1c1ccc(CO)cc1`, the composite z-score was 1.25 in assay [1]; 0.015 in assay [2]; 0.445 in [3]; 0.973 in [5]; 0.681 in assay [6]; -0.0802 in [7]. The composite z-score in assay [8] is 0.0553; in assay [9] it was 0.249; in [10], 0.123; in assay [11], 1.13; in [13], -0.418; in [14], 0.634. Moreover, the composite z-score in [15] was 0.305; in [16], -0.0061; in assay [17], 0.313; in [18] it was -0.417; in assay [19], 1.57; in assay [20] it was 1.19. For the same molecule, the z-score in [4] was -0.235 (inactive); in assay [12], -1.45.

As for `COC(=O)C(CC#Cc1ccc2c(c1)[C@]1(C(=O)N2)[C@H](c2ccccc2OCCO)N2[C@H](c3ccccc3)[C@H](c3ccccc3)OC(=O)[C@H]2[C@@H]1C(=O)N1CCN(c2ncccn2)CC1)C(=O)OC`, the composite z-score in assay [1] was 1.01; in assay [2] it was -0.216; in assay [3] it was -0.145; in [5], 0.683; in assay [6], 1.29; in [7], 0.484. Besides, the composite z-score came to 1.27 in [8]; 0.891 in assay [9]; 0.143 in assay [10]; 1.37 in assay [11]; 0.595 in [13]; 0.999 in [14]. In addition, the composite z-score in [15] was -0.154; in assay [16], -0.152; in [17], 0.178; in assay [18], -0.158; in [19], 0.664; in assay [20], 0.876. The z-score was -0.376 (inactive) in [4] and -2.63 in assay [12].

With `COC(=O)C1=CC(c2ccc(CO)cc2)=CC(C2CC2)N(Cc2cc3c(cc2Br)OCO3)C=C1C(=O)OC` (stereo not given), the composite z-score turned out to be 1.66 in assay [1]; 0.706 in assay [2]; 0.844 in assay [3]; 1.18 in assay [5]; 1.29 in assay [6]; 0.737 in assay [7]. Besides, the composite z-score in assay [8] was 0.89; in assay [9], 0.157; in assay [10], 0.836; in [11], 1.32; in assay [13], 0.568; in assay [14] it was 2.06. For the same molecule, the composite z-score in assay [15] was 0.631; in assay [16], 0.0251; in [17] it was 0.254; in [18] it was 0.564; in [19], 2.15; in assay [20], 2.47. Further, the results for the z-score in [4] and in assay [12] were 1.17 (inactive) and -1.41, respectively.

Turning to `CCCCC(=C=CC[C@@H](O)c1ccc(OCCO)cc1)CCO`, the composite z-score is 0.413 in assay [1]; -0.0198 in assay [2]; -0.305 in assay [3]; 0.701 in assay [5]; -0.246 in [6]; -0.899 in [7]. The composite z-score in assay [8] was -0.281; in assay [9], -0.549; in assay [10] it was 1.09; in assay [11], -0.919; in [13] it was -0.488; in assay [14] it was -0.45. Further, the composite z-score in assay [15] is 0.0486; in assay [16], -0.101; in [17], -0.154; in [18] it was -0.314; in assay [19], 0.764; in [20], 0.657. In addition, the z-score in assay [4] was -0.755 (inactive); in [12], -0.96.

Take `Cc1ccc(S(=O)(=O)N2[C@@H](c3ccccc3)C(C(=O)O)=C[C@H]2C(C)(C)C)cc1`: the composite z-score in assay [1] was found to be 1.19; in assay [2], 1.08; in assay [3], 1.01; in assay [5], 0.644; in [6], 1.35; in [7], 0.374. Moreover, the composite z-score in [8] was 0.819; in assay [9], 0.0781; in [10] it was -0.124; in assay [11], 1.15; in assay [13], 0.261; in [14] it was 2.24. In addition, the composite z-score in assay [15] was 0.75; in assay [16], -0.0718; in assay [17], -0.107; in assay [18] it was -0.0252; in assay [19], 1.49; in [20], 1.94. Besides, the z-score in assay [4] is 0.233 (inactive); in [12], -1.25.
